# Assay results: PubChem BioAssay (NCI)
# The panel holds about 83,000 compounds, 20% with a hit somewhere; the sample as a whole holds those more often.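 How to read the values: 0–100, growth inhibition (40 = 60% inhibited); 0, no net growth; -100 to 0, cell death (-40 = 40% of starting cells died; -100 = all dead).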 Values without a mark were called inactive. Calls of active or inactive are those of the source. How the source made its calls: active means growth percent below 10; inactive means the rest.
# What was measured:
# Test in all cases: NCI-60 one-dose screen, 48 h (100 = growth as untreated, 0 = no growth, -100 = all killed)
# Details in all cases: 10 µM unless noted
# RPMI-8226 leukemia = tested on: RPMI-8226 leukemia
# OVCAR-8 ovarian = tested on: OVCAR-8 ovarian
# OVCAR-5 ovarian = tested on: OVCAR-5 ovarian
# OVCAR-4 ovarian = tested on: OVCAR-4 ovarian
# SK-OV-3 ovarian = tested on: SK-OV-3 ovarian
# IGROV1 ovarian = tested on: IGROV1 ovarian
# OVCAR-3 ovarian = tested on: OVCAR-3 ovarian
# NCI/ADR-RES ovarian = tested on: NCI/ADR-RES ovarian
# T-47D breast = tested on: T-47D breast
# BT-549 breast = tested on: BT-549 breast
# MDA-MB-435 melanoma = tested on: MDA-MB-435 melanoma
# SW-620 colon = tested on: SW-620 colon
# MCF7 breast = tested on: MCF7 breast
# HCT-116 colon = tested on: HCT-116 colon
# HCC-2998 colon = tested on: HCC-2998 colon
# KM12 colon = tested on: KM12 colon
# HS 578T breast = tested on: HS 578T breast
SMILES,growth (RPMI-8226 leukemia),growth (OVCAR-8 ovarian),growth (OVCAR-5 ovarian),growth (OVCAR-4 ovarian),growth (SK-OV-3 ovarian),growth (IGROV1 ovarian),growth (OVCAR-3 ovarian),growth (NCI/ADR-RES ovarian),growth (T-47D breast),growth (BT-549 breast),growth (MDA-MB-435 melanoma),growth (SW-620 colon),growth (MCF7 breast),growth (HCT-116 colon),growth (HCC-2998 colon),growth (KM12 colon),growth (HS 578T breast)
Cc1cn(-c2cc(C(=O)Nc3cccc(-n4ccc5c(NC(=O)c6ccccc6)nccc54)c3)cc(C(F)(F)F)c2)cn1,-51.7% (active),4.81% (active),35.6%,75.7%,13.1%,7.51% (active),-67.7% (active),4.71% (active),62.5%,27.9%,-14.9% (active),13.4%,7.18% (active),-78.6% (active),12.7%,-25.6% (active),
O=C(Nc1ccc(-n2cc(-c3ccncc3)c(-c3ccc(O)c(Cl)c3)n2)cc1)Nc1cccc(Cl)c1Cl,12.7%,62%,101%,78.7%,81.7%,77.9%,55.3%,66.7%,42.1%,59%,51.3%,73.7%,42.2%,36.8%,70%,39.1%,
O=c1[nH]ccc2nc(N3CCC(O)CC3)nc(Nc3cccc(C(F)(F)F)c3)c12,62.6%,45.3%,137%,91.4%,32.3%,71.2%,68.5%,32.9%,61.6%,,7.33% (active),48.9%,22.4%,42%,83.8%,23%,80.2%
Cc1ccc[n+](CC(=O)c2cccc3ccccc23)c1,101%,114%,98.6%,103%,96.9%,96%,98.6%,108%,91.9%,93.8%,102%,,98.6%,99.6%,104%,103%,106%
CC(=O)n1cc(/C=C2\N=C(c3ccc(Cl)cc3)N(c3ccc(S(=O)(=O)Nc4nccs4)cc3)C2=O)c2ccccc21,62%,66.1%,105%,73.3%,110%,91.4%,76.9%,106%,55.3%,92.8%,77%,96.2%,49.8%,92.6%,107%,69.9%,72.4%
COc1cc(-c2nc(SCC(=O)Nc3ccc(C(C)=O)cc3)[nH]c(=O)c2C#N)cc(OC)c1OC,7.47% (active),23.2%,51.9%,61.5%,34.6%,38.4%,0.381% (active),75.7%,35.9%,36.8%,-46.1% (active),25.8%,18.2%,3.92% (active),21%,16.8%,10.6%
CCNC(=O)Oc1ccc(/C(=C(/CC)Cc2ccccc2)c2ccc(OCCN3CCOCC3)cc2)cc1,16%,57.8%,94.8%,45.9%,75.5%,59.4%,50.8%,49.4%,20.5%,69.9%,49.9%,59.3%,22.5%,41.6%,79.5%,37.3%,62.5%
O=C(Nc1ccc(-n2ccc3c(NC(=O)c4ccccc4)ncnc32)cc1)Nc1ccc(Cl)c(Cl)c1,-1.3% (active),0.377% (active),39.6%,-74.1% (active),67.9%,-2.23% (active),-67.1% (active),53.2%,33.5%,33.3%,5.82% (active),-2.62% (active),0.297% (active),-82.8% (active),32.7%,-8.64% (active),
